# Screening data as filed in PubChem BioAssay.
# RecA splice inh: Mtb RecA intein splicing inhibitors, primary screen, biochemical, fluorescence, HTS; Protein RecA (Mycobacterium tuberculosis (strain ATCC 25618 / H37Rv)), P9WHJ3; cell-free RecA intein splicing; inhibition, % (no concentration beside the values); actives 0.75% (n = 290,000); AID 2221, 2009; in the data active = inhibition above about 30%;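 also: 0% = vehicle wells and 100% = reference inhibitor control wells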
# Target sequence (P9WHJ3 whole entry, looked up, canonical isoform): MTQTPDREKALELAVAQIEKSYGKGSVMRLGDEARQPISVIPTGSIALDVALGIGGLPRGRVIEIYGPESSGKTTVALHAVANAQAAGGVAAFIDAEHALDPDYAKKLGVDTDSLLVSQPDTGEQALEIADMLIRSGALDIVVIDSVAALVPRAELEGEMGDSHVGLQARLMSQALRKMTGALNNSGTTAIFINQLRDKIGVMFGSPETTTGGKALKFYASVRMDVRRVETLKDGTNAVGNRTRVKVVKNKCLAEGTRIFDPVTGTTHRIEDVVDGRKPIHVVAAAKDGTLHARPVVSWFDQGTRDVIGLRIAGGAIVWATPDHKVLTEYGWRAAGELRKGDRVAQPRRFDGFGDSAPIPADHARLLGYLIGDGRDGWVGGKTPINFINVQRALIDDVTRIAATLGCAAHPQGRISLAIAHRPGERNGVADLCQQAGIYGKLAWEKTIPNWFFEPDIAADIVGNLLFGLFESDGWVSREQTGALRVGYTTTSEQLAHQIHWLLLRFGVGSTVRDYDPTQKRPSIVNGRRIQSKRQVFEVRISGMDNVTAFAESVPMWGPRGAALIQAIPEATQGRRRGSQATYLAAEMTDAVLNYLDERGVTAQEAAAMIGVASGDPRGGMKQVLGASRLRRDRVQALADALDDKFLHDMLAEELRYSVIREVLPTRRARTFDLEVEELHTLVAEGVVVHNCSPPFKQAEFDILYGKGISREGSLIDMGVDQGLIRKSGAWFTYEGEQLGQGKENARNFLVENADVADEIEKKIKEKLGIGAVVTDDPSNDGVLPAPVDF
# GDH-TPI inh: GDH-TPI coupling enzyme inhibitors, primary screen, artefact control for M. tuberculosis FBA inhibitor project, biochemical, absorbance, full deck; AID 588335, 2011; actives 1.2% (n = 360,000); GDH-TPI coupled enzyme counterscreen, NADH absorbance; inhibition, % at 4.8 µM; in the data active = inhibition above about 30%;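 also: 0% = DMSO wells and 100% = wells lacking the enzyme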
# Mtb FBA inh: Mtb FBA enzyme inhibitors, primary screen, biochemical, fluorescence, strain H37Rv; Fructose-bisphosphate aldolase (Mycobacterium tuberculosis (strain ATCC 25618 / H37Rv)), …; inhibition, % at 1 µM; AID 588726, 2011; actives 2.3% (n = 360,000); purified M. tuberculosis FBA, fluorescence read-out; in the data active = inhibition above about 27%;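 also: 0% = vehicle and 100% = reference inhibitor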
# PrPC surface inh: inhibitors of human cell surface prion protein PrPC, primary screen, cell-based, TR-FRET; Major prion protein (Homo sapiens), P04156; TR-FRET read-out; inhibition, % at 13.8 µM; actives 0.43% (n = 370,000); AID 720596, 2013; in the data active = inhibition above about 24%; also: 0% = median of the test wells and 100% = reference compound wells
# BJeLR viability: MLPCN primary cell-based screen for lethality selective to Ras in HRASV12 cells; BJeLR (HRASV12) viability, CellTiter-Glo ATP luminescence, 48 h; actives 0.17% (n = 300,000); AID 1554, 2009; inhibition, % (no concentration beside the values); in the data active = inhibition above about 50%
# An asterisk follows results filed as active; x = no result shown; + = active, no number. Rows were chosen to be rich in hits. Some 4.2% of all compounds tested hit in one or more screens of this group.
SMILES,RecA splice inh,GDH-TPI inh,Mtb FBA inh,PrPC surface inh,BJeLR viability
O=C(CSc1nc2ccccc2c(=O)[nH]1)NC1CCCCC1,x,x,x,14,x
Cn1nc([N+](=O)[O-])nc1Sc1cccc2cccnc12,0,1,2,-14,2
CC1(c2nnnn2-c2ccc3ccccc3c2)CSCC(=O)N1C1CC1 (stereo not given),x,x,x,4,x
COc1ccc(/C=C(\NC(=O)c2ccco2)C(=O)Nc2ccc(C(C)=O)cc2)cc1,0,33*,-2,-3,x
C[C@]12CCC3C(CCC4=CC(O)CC[C@@]43/C=N/O)C1(O)CCC2C1=CC(=O)OC1 (stereo not given in full),7,2,1,2,69*
Cc1cccc(C(=O)Nc2ccc(S(=O)(=O)N3CCOCC3)cc2)c1[N+](=O)[O-],1,12,2,7,3
CCOC(=O)Cn1cc(/C=N/NC(=O)CC#N)c2ccccc21,52*,16,-4,6,-1
COc1ccc(S(=O)(=O)N2CCCCCC2)c2ccccc12,x,x,x,3,x
N#C/C(=C(/O)CSc1ccccc1C(=O)O)c1nc2ccccc2s1,-6,73*,-4,-6,-1
Oc1[nH]c2ccccc2c1N=Nc1ccccn1,x,0,-1,3,x
Cc1ccc(C2=N/C(=C\N(C)C)C(=O)O2)cc1,0,45*,0,-3,-11
CCOC(=O)c1ccccc1NC(=O)COC(=O)CSCC(=O)Nc1cc(C)on1,-4,2,1,-5,-8
Cc1cccc(N=Cc2c(O)n(-c3ccccc3C)c(=O)[nH]c2=O)c1,-3,48*,-2,4,-6
Cc1nc2ccccc2c(=O)n1/N=C/c1ccc(N(C)C)cc1,4,41*,0,4,0
Cc1ccc(S(=O)(=O)ON2C(=O)c3ccccc3C2=O)c(C)c1,x,8,40*,-3,x
Nc1nc(C(=O)N2CCOCC2)nn1C(=O)c1ccc(Cl)cc1,32*,-1,0,-5,3
COc1ccc(C2=NN(c3ccc(C=O)cc3)C(c3ccccc3)C2)cc1 (stereo not given),-70,x,x,x,4
CCn1nc(C)c(C2C(C#N)=C(N)Oc3n[nH]c(C)c32)c1C (stereo not given),42*,4,1,0,-1
COc1ccc(/C=C2\Oc3cc(OC(=O)N4CCOCC4)ccc3C2=O)c(OC)c1,-7,31*,-4,-4,1
O=C(O)Cc1ccc(C(=O)c2ccc(Cl)cc2Cl)s1,-1,-1,-1,4,7
CC1COc2c(N3CCN(C)CC3)c(F)cc3c(=O)c(C(=O)O)cn1c23 (stereo not given),-2,25,97*,9,-4
Cc1ccccc1Cn1cc(CN2[C@H](Cc3ccccc3)COc3cc(Br)ccc3S2(=O)=O)nn1,x,x,x,-5,x
COC(=O)[C@]1(CNS(=O)(=O)C2CC2)CC(=O)N(C)[C@@H]1c1ccccc1,x,x,x,7,x
CCOc1ccc2nc(-c3ccccc3)[nH]c2c1,-3,2,189*,14,-2
Cc1nc(N/N=C/c2cccnc2)cc(N2CCOCC2)n1,x,31*,-2,-13,x
SMILES,RecA splice inh,GDH-TPI inh,Mtb FBA inh,PrPC surface inh,BJeLR viability
Oc1ccccc1N=Cc1c(O)ccc2ccccc12,12,13,2,-2,5
Cc1c(C(=O)Nc2ccc(S(=O)(=O)N3CCOCC3)cc2)cccc1[N+](=O)[O-],2,6,+,-5,-4
Cc1cccc(Oc2coc3cc(OC(=O)c4cncc(Br)c4)ccc3c2=O)c1,10,13,15,6,2
CN1CCCCC(NC(=O)CCl)C1=O (stereo not given),x,x,x,0,x
O=S1(=O)c2ccc(N3CCC[C@@H]3CO)cc2OCCCN1C1CC1,x,x,x,9,x
Cc1ccc(C(=O)N/N=C\c2ccc(-c3ccc(Cl)c(Cl)c3)o2)cn1,1,63*,4,-5,3
Cc1[nH]c2ccccc2c1CC#N,-1,2,0,0,4
CCCCC1=CC2=CC(=O)C(C)(OC(=O)c3cnc4ccccc4n3)C(=O)C2=CO1 (stereo not given),34*,x,x,x,-2
COC(=O)[C@]12C[C@H](CC(=O)N3CCN(C(=O)c4ccco4)CC3)C(=O)N(Cc3cccc4ccccc34)C1=C[C@H](C(C)C)O[C@@H]2C1CC1,x,x,x,-1,x
C/C=C/C(=O)N1CCC(C(=O)NCC2COc3ccccc3O2)CC1 (stereo not given),x,x,x,-1,x
O=C(NCC1COc2ccccc2O1)c1ccc(NC(=O)c2c(Cl)cccc2Cl)cc1 (stereo not given),x,x,x,-2,x
Cc1ccc(-n2c(N)c(S(=O)(=O)c3ccccc3)c3nc4ccccc4nc32)cc1,1,7,33*,7,-5
Cc1ccc(CNC(=O)OC(C)(C)C)c(/C=C/S(=O)(=O)NCc2ccc(F)cc2)c1,x,x,x,14,x
CC1CN(c2nc3ccccc3nc2SCC(=O)N2CCN(S(=O)(=O)c3ccc(F)cc3)CC2)CC(C)O1 (stereo not given),x,x,x,-9,x
COc1cc2c(cc1OC)C(C)=NC1(CCCCC1)C2,-10,15,186*,-6,-1
c1ccc(C2Nc3ccccc3-c3nc4ccccc4n32)cc1 (stereo not given),-2,18,139*,0,-1
CCOc1ccc2oc(C(=O)N3CCN(Cc4ccccc4)CC3)c(C)c2c1,2,0,2,-1,-6
CCCCNC(=S)N1CCN(c2ccc(C(C)=O)cc2)CC1,0,35*,-1,-3,-4
COc1ccc(/C=C/C(=O)Nc2ccc(C)c(S(=O)(=O)N3CCOCC3)c2)cc1,x,33*,2,12,x
Cn1c(=O)c2cc(S(=O)(=O)N3CCN(Cc4ccccc4)CC3)ccc2n(C)c1=O,x,x,x,-1,x
NC(Cc1ccc(O)cc1)C(=O)NN=Cc1ccc(N(CCCl)CCCl)cc1 (stereo not given),x,50*,23,10,x
CCC(C)(C)n1nnnc1CN(Cc1ccc(Cl)cc1)Cc1ccco1,19,8,3,13,7
CCOC(=O)c1cnc2cc(C)ccn2c1=O,-2,31*,124*,-2,11
CC1CCN(CCCNC(=O)c2cc3c(s2)-c2ccccc2OC3)CC1,-23,8,+,-19,6
CS/C(=C\[N+](=O)[O-])Nc1ccc(OC(F)(F)F)cc1,57*,16,-6,-1,1
COc1ccc(C=NNC(=O)Cc2cc(=O)[nH][nH]2)c(OC)c1,x,x,x,-6,x
CC(=O)NC(Cc1ccc2c(c1)OCO2)C(=O)N1CCCN(C(C)=O)CC1 (stereo not given),x,x,x,-5,x
NC(=O)N=Nc1c2[nH]c3ccccc3nc-2c2ccccc12,-1,36*,2,-25,18
Cc1noc(/C=C/N(C)C)c1S(=O)(=O)N(C)CC(=O)NC1CCCCC1,1,51*,5,1,4
CN(C)c1ccc(/C=N/NC(N)=S)cc1[N+](=O)[O-],-4,43*,-3,-49,-9
